From PubChem BioAssay AID1159580 (chemical genetic matrix, 2015)
In all, about 5,500 compounds went through this assay and about 2,000 (36%) were called active. About 18% were inconclusive and are not listed. Cut-off read from the data, not from the text of the source: active = normalized growth mostly below about 0.91 (no sharp cut-off); inconclusive = no clear call, values can overlap the other calls; inactive = mostly above about 0.92. The list shows a part of the results.

Assay: chemical genetic growth profiling, strain panel (AID 1159580);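 note: tested at 20 µM; growth read once vehicle control cultures reached saturation at 30 °C; 1 = growth at the plate median or of vehicle wells; lower values mean less growth of the strain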
Settings: growth OD

Measured: normalized growth

CCN1CCCC(OC(=O)C(c2ccccc2)c2ccccc2)C1 (centres undefined)
inactive: S. cerevisiae deletion strains, locus YJR075W, strain HOC1, stronger effect = lower value 1 | S. cerevisiae deletion strains, locus YKL009W, strain mrt4, stronger effect = lower value 1.02 | S. cerevisiae deletion strains, locus YKL068W, stronger effect = lower value 0.999 | S. cerevisiae deletion strains, locus YKL085W, strain MDH1 (second series), stronger effect = lower value 1.01 | S. cerevisiae deletion strains, locus YKL085W, strain MDH1, stronger effect = lower value 1.01 | S. cerevisiae deletion strains, locus YKL160W, strain elf1, stronger effect = lower value 0.983 | S. cerevisiae deletion strains, locus YKL190W, strain CNB1, stronger effect = lower value 1.01 | S. cerevisiae deletion strains, locus YKR001C, strain vps1, stronger effect = lower value 1.02 | S. cerevisiae deletion strains, locus YKR026C, strain gcn3, stronger effect = lower value 0.996 | S. cerevisiae deletion strains, locus YKR091W, strain srl3, stronger effect = lower value 0.992 | S. cerevisiae deletion strains, locus YLL001W, strain dnm1, stronger effect = lower value 0.971 | S. cerevisiae deletion strains, locus YLL026W, stronger effect = lower value 0.992 | S. cerevisiae deletion strains, locus YLL041C, strain sdh2, stronger effect = lower value 0.987 | S. cerevisiae deletion strains, locus YLR027C, strain aat2, stronger effect = lower value 0.983 | S. cerevisiae deletion strains, locus YLR039C, strain RIC1, stronger effect = lower value 1.07 | S. cerevisiae deletion strains, locus YLR058C, strain SHM2, stronger effect = lower value 1.01 | S. cerevisiae deletion strains, locus YLR102C, strain apc9, stronger effect = lower value 1.01 | S. cerevisiae deletion strains, locus YLR113W, strain HOG1, stronger effect = lower value 0.958 | S. cerevisiae deletion strains, locus YLR221C, strain rsa3, stronger effect = lower value 0.991 | S. cerevisiae deletion strains, locus YLR258W, strain gsy2, stronger effect = lower value 0.977 | S. cerevisiae deletion strains, locus YLR262C, strain YPT6 (second series), stronger effect = lower value 1.02 | S. cerevisiae deletion strains, locus YLR262C, strain YPT6, stronger effect = lower value 1.08 | S. cerevisiae deletion strains, locus YLR268W, strain sec22, stronger effect = lower value 1.01 | S. cerevisiae deletion strains, locus YLR320W, strain mms22, stronger effect = lower value 0.982 | S. cerevisiae deletion strains, locus YLR330W, strain CHS5, stronger effect = lower value 1.02 | S. cerevisiae deletion strains, locus YLR342W, strain FKS1 (second series), stronger effect = lower value 1.01 | S. cerevisiae deletion strains, locus YLR342W, strain FKS1, stronger effect = lower value 0.985 | S. cerevisiae deletion strains, locus YLR357W, strain rsc2, stronger effect = lower value 0.933 | S. cerevisiae deletion strains, locus YLR370C, strain arc18, stronger effect = lower value 0.994 | S. cerevisiae deletion strains, locus YLR371W, strain rom2, stronger effect = lower value 1.01 | S. cerevisiae deletion strains, locus YLR384C, strain iki3, stronger effect = lower value 0.983 | S. cerevisiae deletion strains, locus YLR418C, strain cdc73, stronger effect = lower value 0.998 | S. cerevisiae deletion strains, locus YML016C, strain PPZ1, stronger effect = lower value 1 | S. cerevisiae deletion strains, locus YML032C, strain rad52, stronger effect = lower value 1.01 | S. cerevisiae deletion strains, locus YML120C, strain ndi1, stronger effect = lower value 0.961 | S. cerevisiae deletion strains, locus YML124C, strain tub3, stronger effect = lower value 1 | S. cerevisiae deletion strains, locus YMR058W, strain fet3, stronger effect = lower value 0.982 | S. cerevisiae deletion strains, locus YMR078C, strain ctf18, stronger effect = lower value 1 | S. cerevisiae deletion strains, locus YMR125W, strain sto1, stronger effect = lower value 0.977 | S. cerevisiae deletion strains, locus YMR129W, stronger effect = lower value 0.969 | S. cerevisiae deletion strains, locus YMR205C, strain PFK2, stronger effect = lower value 0.984 | S. cerevisiae deletion strains, locus YMR223W, strain ubp8, stronger effect = lower value 1.01 | S. cerevisiae deletion strains, locus YMR231W, strain pep5, stronger effect = lower value 0.998 | S. cerevisiae deletion strains, locus YMR307W, strain GAS1, stronger effect = lower value 1.09 | S. cerevisiae deletion strains, locus YNL067W, strain RPL9B, stronger effect = lower value 1.01 | S. cerevisiae deletion strains, locus YNL071W, strain lat1, stronger effect = lower value 0.973 | S. cerevisiae deletion strains, locus YNL153C, strain GIM3, stronger effect = lower value 0.992 | S. cerevisiae deletion strains, locus YNL183C, strain NPR1, stronger effect = lower value 0.943 | S. cerevisiae deletion strains, locus YNL209W, strain ssb2, stronger effect = lower value 1.01 | S. cerevisiae deletion strains, locus YNL233W, strain BNI4, stronger effect = lower value 1.01 | S. cerevisiae deletion strains, locus YNL248C, strain rpa49, stronger effect = lower value 0.989 | S. cerevisiae deletion strains, locus YNL250W, strain rad50, stronger effect = lower value 1 | S. cerevisiae deletion strains, locus YNL271C, strain bni1, stronger effect = lower value 1.01 | S. cerevisiae deletion strains, locus YNL298W, strain CLA4, stronger effect = lower value 1.01 | S. cerevisiae deletion strains, locus YNL307C, strain MCK1, stronger effect = lower value 1.01 | S. cerevisiae deletion strains, locus YNL322C, strain KRE1 (second series), stronger effect = lower value 0.992 | S. cerevisiae deletion strains, locus YNL322C, strain KRE1, stronger effect = lower value 1.01 | S. cerevisiae deletion strains, locus YNR049C, strain mso1, stronger effect = lower value 0.981 | S. cerevisiae deletion strains, locus YNR052C, strain pop2, stronger effect = lower value 1.02 | S. cerevisiae deletion strains, locus YOL006C, strain TOP1, stronger effect = lower value 0.982 | S. cerevisiae deletion strains, locus YOL012C, strain htz1 1.06 | S. cerevisiae deletion strains, locus YOL147C, strain pex11, stronger effect = lower value 1 | S. cerevisiae deletion strains, locus YOR001W, strain rrp6, stronger effect = lower value 0.973 | S. cerevisiae deletion strains, locus YOR061W, strain CKA2, stronger effect = lower value 1.01 | S. cerevisiae deletion strains, locus YOR069W, strain VPS5, stronger effect = lower value 1.01 | S. cerevisiae deletion strains, locus YOR070C, strain gyp1, stronger effect = lower value 0.998 | S. cerevisiae deletion strains, locus YOR080W, strain dia2, stronger effect = lower value 0.975 | S. cerevisiae deletion strains, locus YOR083W, strain WHI5, stronger effect = lower value 0.98 | S. cerevisiae deletion strains, locus YOR106W, strain vam3, stronger effect = lower value 0.988 | S. cerevisiae deletion strains, locus YOR136W, strain idh2, stronger effect = lower value 1 | S. cerevisiae deletion strains, locus YOR144C, strain elg1, stronger effect = lower value 0.996 | S. cerevisiae deletion strains, locus YOR184W, strain ser1, stronger effect = lower value 1.04 | S. cerevisiae deletion strains, locus YOR231W, strain MKK1, stronger effect = lower value 0.983 | S. cerevisiae deletion strains, locus YOR265W, strain rbl2, stronger effect = lower value 0.995 | S. cerevisiae deletion strains, locus YOR270C, strain vph1, stronger effect = lower value 0.987 | S. cerevisiae deletion strains, locus YOR290C, strain snf2, stronger effect = lower value 0.98 | S. cerevisiae deletion strains, locus YOR316C, strain cot1, stronger effect = lower value 1.01 | S. cerevisiae deletion strains, locus YPL051W, strain arl3, stronger effect = lower value 0.988 | S. cerevisiae deletion strains, locus YPL055C, strain LGE1, stronger effect = lower value 0.996 | S. cerevisiae deletion strains, locus YPL078C, strain atp4, stronger effect = lower value 0.974 | S. cerevisiae deletion strains, locus YPL106C, strain sse1, stronger effect = lower value 0.97 | S. cerevisiae deletion strains, locus YPL240C, strain hsp82, stronger effect = lower value 0.991 | S. cerevisiae deletion strains, locus YPL256C, strain CLN2, stronger effect = lower value 0.979 | S. cerevisiae deletion strains, locus YPR119W, strain clb2, stronger effect = lower value 1.01 | S. cerevisiae deletion strains, locus YPR141C, strain kar3, stronger effect = lower value 1 | S. cerevisiae deletion strains, locus YPR163C, strain tif3, stronger effect = lower value 1 | S. cerevisiae deletion strains, locus YPR167C, strain met16, stronger effect = lower value 1.01 | S. cerevisiae deletion strains, strain wtn01, stronger effect = lower value 1 | S. cerevisiae strains, strain wild type, stronger effect = lower value 1.01
